A short description of assay [1]: qHTS assay for small molecule agonists of the p53 signaling pathway (AID 651631; calls by dose curve; also: nearly all actives have a fitted effect of over 15% in size). The conditions noted are these: HCT-116 p53RE-bla reporter, beta-lactamase FRET ratio, 16 h; series mostly up to 73.3 µM. In a few lines:
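Testing took place in human colorectal HCT-116 cells with stable p53RE-driven beta-lactamase. After 16 h of compound exposure at 37 °C, a FRET substrate was added and fluorescence recorded 2 h later.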

Assay [2] is described as follows: qHTS assay for small molecules that induce genotoxicity in human embryonic kidney cells expressing luciferase-tagged ATAD5 (AID 651632). Also: nearly all actives have a fitted effect of over 15% in size. Also: potency is read from the fitted curve at half-maximal effect. The following applies: HEK293T ATAD5-luciferase induction, 16 h; series mostly up to 83.3 µM. In outline:
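Luminescence read-out: after 16 hr compound exposure at 37C, ATAD5-luciferase HEK293T cells received Amplite, 30 min RT, then CCD imaging. A rise in signal marks genotoxic stress.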

Assay [3] is described as follows: qHTS assay for small molecule disruptors of the mitochondrial membrane potential - cell viability (AID 720634; calls by dose curve;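 also: human HepG2 liver cancer cells; nearly all actives have a fitted effect of over 20% in size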). The conditions noted are these: HepG2 viability, ATP luminescence (CellTiter-Glo), 1 h; series mostly up to 83.2 µM. In a few lines: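 Luminescence from CellTiter-Glo (ATP content) gave viability in HepG2 cells, read in the same wells as the MMP dye assay after 1 hr compound exposure at 37 C.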
In general terms: In qHTS, concentration-response curves come from the screen itself.

A short description of assay [4]: qHTS assay to test for compound auto fluorescence at 590 nm (red) in HepG2 cells (AID 720674). The following applies: HepG2 autofluorescence, red 540/590 nm, 1 h; series mostly up to 91.3 µM. In a few lines: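 We screened compounds on adherent HepG2 cells, incubating them for an hour at 37 C in 5% CO2 before reading emission at 590 nm under 540 nm excitation; values reflect equivalence to Rose Bengal sodium fluorescence.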

Assay [5] is described as follows: qHTS assay to test for compound auto fluorescence at 535 nm (green) in HepG2 cells (AID 720675). The following applies: green autofluorescence 485/535 nm, 1 h; series mostly up to 91.3 µM.
A short description of assay [6]: qHTS assay to test for compound auto fluorescence at 460 nm (blue) in HEK293 cells (AID 720678). The following applies: blue autofluorescence 405/460 nm; series mostly up to 91.3 µM. In a few lines:
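HEK293 cells (2,000/well, medium with 10% dialyzed FBS) attached 4-5 hr, then exposed to compound overnight at 37C, 5% CO2. Blue fluorescence read at 405/460 nm, with triamterene as reference fluorophore.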

A short description of assay [7]: qHTS assay to test for compound auto fluorescence at 590 nm (red) in HEK293 cells (AID 720679). The conditions noted are these: red autofluorescence 540/590 nm; series mostly up to 91.3 µM. In outline: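 HEK293 cells (2,000/well, 10% dialyzed FBS) attached 4-5 hr, then dosed with compound or DMSO and incubated overnight at 37C, 5% CO2. Red fluorescence read at 540/590 nm, Rose Bengal sodium as reference fluorophore.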

Assay [8] in a line: qHTS assay for small molecule agonists of the p53 signaling pathway - cell viability (AID 651633; calls by dose curve; also: nearly all actives have a fitted effect of over 30% in size). The conditions noted are these: p53RE-bla HCT-116 viability, ATP luminescence, 16 h; series mostly up to 83.3 µM. In outline: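 Viability counter-read: CellTiter-Glo luminescence (30 min, room temperature) in the same p53RE-bla plates. These plates had been exposed to compounds for 16 h at 37 C.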

The nature of assay [9]: qHTS assay for small molecules that induce genotoxicity in human embryonic kidney cells expressing luciferase-tagged ATAD5 - cell viability (AID 651634; calls by dose curve; also: nearly all actives have a fitted effect of over 25% in size). The following applies: HEK293T ATAD5-luc cells viability, CellTiter-Fluor, 15.5 h; series mostly up to 83.3 µM. In outline: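 HEK293T ATAD5-luc cells, 2,000/well; compound 15.5 hr, 37C/5% CO2; CellTiter-Fluor 30 min, 37C; fluorescence read.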

Assay [10] can be described thus: qHTS assay for small molecule disruptors of the mitochondrial membrane potential (AID 720635). Also: potency is read from the fitted curve at half-maximal effect. The conditions noted are these: HepG2 mitochondrial membrane potential, Mito-MPS dye ratio; series mostly up to 83.2 µM. In a few lines:
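Mitochondrial membrane potential tracked with Mito-MPS dye, red aggregates (ex 540/em 590 nm) against green monomers (ex 490/em 535 nm). Compound treatment 1 hr at 37C, dye 30 min in HepG2.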

SMILES strings stand for the structures. Where “and” joins values, the source holds several entries; their conditions need not be identical. Equal entries are not always repeated. Inconclusive results are not listed. Calls of active or inactive are those of the source. Unless noted, calls follow the shape of the dose curve; as a rule, active = well fitted curve in the direction sought with a large enough effect in the repeat runs; inconclusive = weak or mixed curves; inactive = no such curve, though single readings can be large; an effect the other way counts as inactive or inconclusive.

Among the data in PubChem BioAssay (Tox21) are Potency and outcome values, retold here.

Consider `Cc1cccc(N)c1C`, for which the Potency entry in assay [1], in [2] and in assay [3] was “inactive” throughout. Besides, the result in assay [4], in assay [5], in assay [6] and in assay [7] was inactive.
Take `C[C@]12CC[C@H](O)CC1=CC[C@@H]1[C@@H]2CC[C@]2(C)C(=O)CC[C@@H]12`: the Potency entry in assay [2], in [8] and in assay [3] was “inactive” throughout. For the same compound, the outcome in assay [4], in [5], in assay [6] and in [7] was inactive.
For the compound `CC12CC1(C)C(=O)N(c1cc(Cl)cc(Cl)c1)C2=O` (centres undefined), the Potency result in assay [2], in assay [8] and in assay [9] was “inactive” each time. In addition, the compound was called inactive in assay [4], in assay [5] and in [6].
As for `CNc1cnn(-c2cccc(C(F)(F)F)c2)c(=O)c1Cl`, the Potency entry in assay [1], in assay [9], in assay [3] and in assay [10] was “inactive” throughout. The result in [4], in assay [5] and in [6] was inactive.
With `O=C(O)c1cc(Oc2ccc(C(F)(F)F)cc2Cl)ccc1[N+](=O)[O-]`, the Potency result in [2], in assay [9], in assay [3] and in assay [10] was “inactive” in each case. In addition, the compound was classed as inactive in assay [4], in [5], in [6] and in assay [7].
`Cc1ccc(N)cc1`: the Potency entry in [1], in [2], in assay [3] and in assay [10] was “inactive” in each case. For the same compound, the call in assay [4], in assay [5], in assay [6] and in assay [7] was inactive.
As for `O=[N+]([O-])c1ccc(Cl)c(Cl)c1`, the Potency entry in [2], in [9], in assay [3] and in [10] was “inactive” in each case. For the same compound, the compound was classed as inactive in assay [4], in assay [5] and in [6].
In the case of `CC(=O)/C=C/c1ccccc1`, the Potency result in assay [2], in assay [9], in assay [3] and in assay [10] was “inactive” each time. The compound was classed as inactive in assay [4], in assay [5] and in assay [6].
In the case of `NNc1ccccc1`, the Potency result in assay [2], in [8], in assay [3] and in assay [10] was “inactive” in each case. The result in [4], in [5] and in [6] was inactive.
As for `O=P1(NCCCl)OCCCN1CCCl` (centres undefined), the Potency entry in assay [2], in [3] and in assay [10] was “inactive” throughout. Also, the call in [4], in [5] and in assay [6] was inactive.
With `Cc1cccc(N)c1`, the Potency entry in assay [2], in [3] and in assay [10] was “inactive” throughout. Besides, the compound was called inactive in assay [4], in assay [5], in [6] and in [7].
For `Nc1nc(N)nc(NC2CC2)n1`, the Potency entry in [1], in assay [2], in [3] and in [10] was “inactive” throughout. Moreover, the outcome in [4], in assay [5], in assay [6] and in assay [7] was inactive.
`OCC(O)CCl` (centres undefined): the Potency result in assay [1], in assay [2], in [3] and in [10] was “inactive” throughout. The call in assay [4], in [5], in assay [6] and in assay [7] was inactive.
`COc1cc(-c2ccc(N)c(OC)c2)ccc1N`: the Potency entry in assay [1], in assay [2] and in assay [3] was “inactive” throughout. Moreover, the compound was classed as inactive in assay [4], in [5], in assay [6] and in [7].
Take `CNC(=O)O/N=C/C(C)(C)S(C)=O` (centres undefined): the Potency entry in assay [2], in assay [3] and in assay [10] was “inactive” each time. The result in assay [4], in assay [5], in [6] and in [7] was inactive.
For the compound `Oc1c(Br)cc(Br)cc1Br`, the Potency entry in assay [2], in [8] and in [3] was “inactive” each time. Besides, in assay [10], the Potency is 48.7 µM (active) and 54.5 µM (active). The compound was called inactive in assay [4], in assay [5] and in assay [6].
For the compound `c1ccc2c(c1)CCCC2`, the Potency entry in assay [1], in assay [2] and in assay [3] was “inactive” each time. The result in assay [4], in [5] and in assay [6] was inactive.
As to `OC[C@@H](O)[C@H]1O[C@@H]2O[C@H](C(Cl)(Cl)Cl)O[C@@H]2[C@H]1O`, the Potency entry in assay [2], in [9], in assay [3] and in [10] was “inactive” throughout. Moreover, the compound was called inactive in assay [4], in [5], in assay [6] and in assay [7].
Take `CN1C(=O)CCS(=O)(=O)C1c1ccc(Cl)cc1` (centres undefined): the Potency entry in [2], in assay [9], in assay [3] and in assay [10] was “inactive” in each case. Further, the compound was classed as inactive in assay [4], in [5], in assay [6] and in assay [7].
For `Nc1ccc(N)cc1`, the Potency was 29.8 µM (active) in assay [2]; 841 nM (active) and 5.47 µM (active) and 3.86 µM (active) in assay [10]. The Potency result in assay [9] and in [3] was “inactive” each time. For the same compound, the outcome in assay [4], in assay [5] and in [6] was inactive.
Take `CN(C)NC(=O)CCC(=O)O`: the Potency entry in [1], in [3] and in assay [10] was “inactive” throughout. Moreover, the outcome in assay [4], in [5] and in [6] was inactive.
